Inconclusive results are not listed. The source made the active and inactive calls. Unless noted, calls come from the whole dose curve; as a rule, active = well fitted curve in the direction sought with a large enough effect in the repeat runs; inconclusive = weak or mixed curves; inactive = no such curve, though single readings can be large; an effect the other way counts as inactive or inconclusive.
Experiments:
[1] = qHTS assay to identify small molecule agonists of the RXR signaling pathway - cell viability counter screen (AID 1159529);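 note: HEK 293T cells carrying an RXR-alpha UAS beta-lactamase reporter; series mostly up to about 77 µM; nearly all actives have a fitted effect of over 50% in size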
Method in brief: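 RXR-alpha-UAS-bla HEK 293T cells in medium with 2% charcoal-stripped FBS were preincubated 5 hr, then exposed to compounds for 16 hr at 37 C. Viability was read as CellTiter-Glo luminescence after 30 min at room temperature.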

[2] = qHTS assay to identify small molecule antagonists of the retinoid acid receptor (RAR) signaling pathway - cell viability counter screen (AID 1159551); note: nearly all actives have a fitted effect of over 35% in size
Method in brief: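 ATP-based viability, C3RL4 cells, 6 h at 37 C with 1 uM final retinol co-added after compound; luminescence read 30 min post CellTiter-Glo, RT.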

[3] = qHTS assay to identify small molecule antagonists of the retinoic acid receptor (RAR) signaling pathway (AID 1159552; note: nearly all actives have a fitted effect of over 50% in size)
Method in brief: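 RARE-luc C3RL4 cells; cpds + 1 uM (final) retinol, 6 hr, 37 C/5% CO2; luciferase reagent, 30 min RT, luminescence readout. Inhibitors of retinol-driven signal scored.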

[4] = qHTS assay to identify small molecule agonists of the retinoic acid receptor (RAR) signaling pathway (AID 1159553); note: potency is the fitted concentration of half-maximal effect
Method in brief: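 Quantitative high-throughput format: the Tox21 10K library was tested on C3RL4 RARE-luciferase cells for 6 hr at 37 C and 5% CO2, with luminescence measured after a 30 min room-temperature reagent step.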

[5] = qHTS assay to identify small molecule antagonists of the estrogen related receptor (ERR) signaling pathway from Tox21 library - cell viability counter screen (AID 1224834); note: nearly all actives have a fitted effect of over 30% in size
Method in brief: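 Compounds in DMSO were pinned onto ERR cells that had been incubated for 6 h, and the plates were held at 37 C for 17.5 h. CellTiter-Fluor reagent was then added and fluorescence was measured after 30 min.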

[6] = molecular target: Luciferin 4-monooxygenase (Photinus pyralis) (UniProt P08659); experiment: qHTS assay to identify small molecule inhibitors of firefly luciferase (AID 1224835); note: nearly all actives have a fitted effect of over 25% in size; note: potency is the fitted concentration of half-maximal effect
Sequence of Luciferin 4-monooxygenase (Photinus pyralis) (P08659 whole entry, looked up): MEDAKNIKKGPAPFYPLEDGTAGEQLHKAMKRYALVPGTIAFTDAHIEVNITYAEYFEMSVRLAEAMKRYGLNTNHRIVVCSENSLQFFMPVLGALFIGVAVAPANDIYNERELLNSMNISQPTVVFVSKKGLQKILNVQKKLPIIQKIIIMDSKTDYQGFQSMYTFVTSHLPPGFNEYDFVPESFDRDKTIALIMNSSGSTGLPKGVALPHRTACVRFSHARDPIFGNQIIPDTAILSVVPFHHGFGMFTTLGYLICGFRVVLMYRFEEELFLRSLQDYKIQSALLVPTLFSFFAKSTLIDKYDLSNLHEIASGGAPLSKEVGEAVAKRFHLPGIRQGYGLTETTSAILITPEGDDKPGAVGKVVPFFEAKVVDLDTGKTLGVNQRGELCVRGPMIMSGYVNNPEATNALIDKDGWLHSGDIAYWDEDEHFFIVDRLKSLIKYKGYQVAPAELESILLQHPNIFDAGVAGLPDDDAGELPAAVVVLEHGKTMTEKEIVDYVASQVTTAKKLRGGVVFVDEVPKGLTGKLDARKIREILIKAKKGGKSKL
Method in brief: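 Biochemical qHTS: compounds run as interplate titrations against purified firefly enzyme, with D-luciferin and ATP each at its KM concentration. Light output recorded by CCD imaging.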

[7] = qHTS assay to identify small molecule agonists of the constitutive androstane receptor (CAR) signaling pathway - cell viability counter screen (AID 1224836); note: series mostly up to about 92 µM; nearly all actives have a fitted effect of over 45% in size
Method in brief: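 HepG2 cells stably carrying hCAR and a CYP2B6-2.2kb reporter were plated 4 h, then given compounds at 15 concentrations plus PK11195 (final 0.75 uM). After 23 h at 37 C, viability was read by CellTiter-Fluor fluorescence.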

[8] = qHTS assay to identify small molecule antagonists of the constitutive androstane receptor (CAR) signaling pathway - cell viability counter screen (AID 1224837); note: series mostly up to about 92 µM; nearly all actives have a fitted effect of over 45% in size
Method in brief: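 Cells are seeded, rested 4 hr at 37 C/5% CO2, dosed with compound (15-point series) and 50 nM CITCO, incubated a further 23 hr, and then CellTiter-Fluor reagent is added before fluorescence is read. The line is HepG2 with stable hCAR and CYP2B6-2.2kb.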

[9] = molecular target: Nuclear receptor subfamily 1 group I member 3 (Homo sapiens) (UniProt Q14994); experiment: qHTS assay to identify small molecule antagonists of the constitutive androstane receptor (CAR) signaling pathway (AID 1224838); note: nearly all actives have a fitted effect of over 40% in size
Sequence of Nuclear receptor subfamily 1 group I member 3 (Homo sapiens) (Q14994 whole entry, looked up): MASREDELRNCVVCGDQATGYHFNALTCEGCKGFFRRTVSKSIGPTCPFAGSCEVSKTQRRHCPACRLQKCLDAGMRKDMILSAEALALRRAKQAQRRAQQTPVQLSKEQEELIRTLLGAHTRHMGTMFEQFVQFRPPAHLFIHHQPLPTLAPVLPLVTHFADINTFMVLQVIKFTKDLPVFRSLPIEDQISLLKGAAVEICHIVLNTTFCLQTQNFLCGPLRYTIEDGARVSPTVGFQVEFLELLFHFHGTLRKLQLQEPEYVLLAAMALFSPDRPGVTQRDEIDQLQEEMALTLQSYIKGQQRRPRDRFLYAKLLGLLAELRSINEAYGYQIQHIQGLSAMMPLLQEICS
Method in brief: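 Luminescence from a CYP2B6-2.2kb promoter reporter in hCAR-expressing HepG2 cells reflects CAR signaling. Cells received compounds at 15 concentrations and 50 nM CITCO (final), then incubated 24 h at 37 C/5% CO2.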

[10] = molecular target: Nuclear receptor subfamily 1 group I member 3 (Homo sapiens) (UniProt Q14994); experiment: qHTS assay to identify small molecule agonists of the constitutive androstane receptor (CAR) signaling pathway (AID 1224839);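 note: HepG2 cells stably carrying human CAR and a CYP2B6 luciferase reporter; series mostly up to about 92 µM; nearly all actives have a fitted effect of over 15% in size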
Method in brief: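 HepG2 cells stably expressing hCAR and a CYP2B6-2.2kb luciferase reporter were treated with compounds at 15 concentrations plus 0.75 uM PK11195 (final) for 24 h at 37 C; luminescence was read after ONE-Glo addition.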

[11] = qHTS assay to identify small molecule antagonists of the estrogen related receptor signaling pathway with the pleiotropic PPARgamma coactivator (PGC) from Tox21 10K library - cell viability counter screen (AID 1224840; active = well fitted cell-killing curve with a large enough effect in the repeat runs, not every such curve was filed as active; note: nearly all actives have a fitted effect of over 40% in size)
Method in brief: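 Cell viability is measured by CellTiter-Fluor fluorescence in PGC/ERR cells that receive compounds after a 6-hour attachment period and are then incubated 17.5 hours at 37 C.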

[12] = qHTS assay to identify small molecule antagonists of the estrogen related receptor signaling pathway with the pleiotropic PPARgamma coactivator (PGC) from Tox21 10K library (AID 1224841; call rule not given here; note: series mostly up to about 92 µM; actives are mostly falling curves and most rising ones were filed inactive; nearly all actives have a fitted effect of over 50% in size)
Method in brief: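 Cells stably carrying the PGC/ERR reporter, seeded at 2,000 per well, received pin-transferred compounds 6 h post-plating. Exposure lasted 18 h at 37 C. Signal: One-Glo luminescence.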

[13] = qHTS assay to identify small molecule agonists of the estrogen related receptor signaling pathway with the pleiotropic PPARgamma coactivator (PGC) from Tox21 10K library (AID 1224842); note: nearly all actives have a fitted effect of over 15% in size
Method in brief: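 PGC/ERR reporter cell line, 2,000 cells per well, incubated 6 h at 37 C before 23 nL compound in DMSO was added. After 18 h at 37 C, One-Glo luminescence read following 30 min at room temperature.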

[14] = molecular target: Thyrotropin receptor (Homo sapiens) (UniProt P16473); experiment: qHTS assay to identify small molecule agonists of the thyroid stimulating hormone receptor (TSHR) signaling pathway (AID 1224843; calls by dose curve; note: nearly all actives have a fitted effect of over 45% in size)
Sequence of Thyrotropin receptor (Homo sapiens) (P16473 whole entry, looked up): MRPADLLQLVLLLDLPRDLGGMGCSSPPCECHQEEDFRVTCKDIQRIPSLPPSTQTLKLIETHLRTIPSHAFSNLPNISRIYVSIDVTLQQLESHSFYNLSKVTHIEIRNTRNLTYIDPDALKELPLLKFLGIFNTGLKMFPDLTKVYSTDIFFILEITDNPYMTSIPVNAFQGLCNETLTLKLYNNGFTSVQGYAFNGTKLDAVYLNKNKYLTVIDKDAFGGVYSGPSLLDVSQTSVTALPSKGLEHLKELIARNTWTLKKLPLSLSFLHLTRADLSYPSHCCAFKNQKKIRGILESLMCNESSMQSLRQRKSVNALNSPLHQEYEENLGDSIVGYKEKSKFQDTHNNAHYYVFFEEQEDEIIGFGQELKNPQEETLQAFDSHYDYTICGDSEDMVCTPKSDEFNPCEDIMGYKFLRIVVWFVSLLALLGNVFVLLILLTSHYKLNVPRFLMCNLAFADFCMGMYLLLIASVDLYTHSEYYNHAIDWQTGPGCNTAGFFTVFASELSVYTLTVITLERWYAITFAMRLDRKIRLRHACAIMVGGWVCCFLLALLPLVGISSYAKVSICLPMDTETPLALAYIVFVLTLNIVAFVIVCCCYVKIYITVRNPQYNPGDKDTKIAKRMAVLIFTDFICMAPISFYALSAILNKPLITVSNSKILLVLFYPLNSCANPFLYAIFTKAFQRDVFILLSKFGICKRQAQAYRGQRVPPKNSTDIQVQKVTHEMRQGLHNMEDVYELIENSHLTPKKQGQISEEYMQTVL
Method in brief: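 HEK293/TSHR, 800 cells/well; cpd 30 min RT; add cAMP-d2 + anti-cAMP-cryptate, 1 h RT; fluorescence read on plate reader. 15-pt titration, n=3.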

[15] = qHTS assay to identify small molecule antagonists of the estrogen related receptor (ERR) signaling pathway - cell viability counter screen (AID 1224818);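 note: series mostly up to about 46 µM; viability measured after 17.5 h of compound exposure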
Method in brief: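 Quantitative high-throughput viability counter screen in ERR cells. Compounds (DMSO) incubated 17.5 h at 37 C; read-out was CellTiter-Fluor fluorescence.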

[16] = qHTS assay to identify small molecule antagonists of the estrogen related receptor signaling pathway with the pleiotropic PPARgamma coactivator (PGC) cell viability counter screen (AID 1224822; note: series mostly up to about 46 µM)
Method in brief: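 Cytotoxicity in the PGC/ERR cell line is assessed with CellTiter-Fluor, read as fluorescence intensity 30 min after reagent addition, following 17.5 h compound treatment at 37 C.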

Measured: Potency

N#CC1(N=NC2(C#N)CCCCC2)CCCCC1
not listed: [14] | [15] | [16]
inactive: all other assays above

CCOP(=S)(OCC)Oc1ccc(S(C)=O)cc1 (configuration not stated)
not listed: [9] | [15] | [16]
inactive: all other assays above

Nc1cc(Cl)cc(C(=O)O)c1Cl
not listed: [14] | [15] | [16]
inactive: all other assays above

CN1C(=O)CN=C(c2ccccc2)c2cc([N+](=O)[O-])ccc21
not listed: [9] | [12] | [13] | [15] | [16]
inactive: all other assays above

CCOC(=O)c1cncn1C(C)c1ccccc1 (configuration not stated)
not listed: [10] | [15] | [16]
inactive: all other assays above

COCc1cnc(C2=NC(C)(C(C)C)C(=O)N2)c(C(=O)O)c1 (configuration not stated)
not listed: [10] | [12] | [13] | [15] | [16]
inactive: all other assays above

ClCc1ccccc1Cl
not listed: [9] | [15] | [16]
inactive: all other assays above

C[C@H]1[C@@H]2Cc3ccc(O)cc3[C@@]1(C)CCN2C
not listed: [9] | [10] | [15] | [16]
inactive: all other assays above

CCCCOC(=O)CCC(=O)OCCCC
not listed: [10] | [15] | [16]
inactive: all other assays above

Cc1ccccc1
not listed: [12] | [13] | [15] | [16]
inactive: all other assays above

CCOP(=O)(SC(C)CC)N1CCSC1=O (configuration not stated)
not listed: [9] | [12] | [13] | [15] | [16]
inactive: all other assays above

C=CCc1ccc(OC(=O)Cc2ccccc2)c(OC)c1
active: [6] 25.2 µM
not listed: [10] | [12] | [13] | [14] | [15] | [16]
inactive: all other assays above

C=CCc1ccccc1O
not listed: [9] | [10] | [14] | [15] | [16]
inactive: all other assays above

CC(Cl)C(=O)O (configuration not stated)
not listed: [12] | [13] | [15] | [16]
inactive: all other assays above

OCCCl
not listed: [9] | [12] | [13] | [14] | [15] | [16]
inactive: all other assays above

O=C1CC[C@@]2(O)[C@H]3Cc4ccc(O)c5c4[C@@]2(CCN3CC2CC2)[C@H]1O5
not listed: [12] | [13] | [15] | [16]
inactive: all other assays above

CN[C@@H](C)[C@H](O)c1ccccc1
not listed: [12] | [13] | [15] | [16]
inactive: all other assays above

N#CC(C#N)=Cc1ccc(O)c(O)c1
active: [4] 26.6 µM
not listed: [12] | [13]
inactive: all other assays above

C=CC(=O)OCC
not listed: [9] | [12] | [13] | [14] | [15] | [16]
inactive: all other assays above

O=C(O)C(F)(F)C(F)(F)C(F)(F)C(F)(F)C(F)(F)F
not listed: [10] | [12] | [13] | [15] | [16]
inactive: all other assays above

— PubChem BioAssay (Tox21)
